PubChem BioAssay AID1159580 (chemical genetic matrix, 2015)
The campaign covered roughly 5,500 compounds. About 2,000 (36%) were called active. Another 18% or so got no clear call; they are omitted. Rule as the data show it: active = normalized growth mostly below about 0.91 (no sharp cut-off); inconclusive = no clear call, values can overlap the other calls; inactive = mostly above about 0.92. Some of the results follow.

Experiment: chemical genetic growth profiling, strain panel (AID 1159580);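 also: tested at 20 µM; growth read once vehicle control cultures reached saturation at 30 °C; 1 = growth at the plate median or of vehicle wells; lower values mean less growth of the strain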
Details: S. cerevisiae deletion strains, growth OD
[1] = locus YAL040C, strain CLN3, hits give low values
[2] = locus YCL061C, strain MRC1 (second series), hits give low values
[3] = locus YDR150W, strain NUM1, hits give low values
[4] = locus YDR363W, strain ESC2, hits give low values
[5] = locus YER002W, strain NOP16, hits give low values
[6] = locus YJR075W, strain HOC1, hits give low values
[7] = locus YMR307W, strain GAS1, hits give low values
[8] = locus YNL175C, strain NOP13, hits give low values
[9] = locus YNL197C, strain WHI3, hits give low values
[10] = locus YNL224C, strain SQS1, hits give low values
[11] = locus YOR083W, strain WHI5 (second series), hits give low values
[12] = locus YPL055C, strain LGE1, hits give low values
[13] = locus YGR078C, strain PAC10, hits give low values
[14] = locus YNL128W, strain TEP1, hits give low values
[15] = locus YNL322C, strain KRE1, hits give low values
[16] = locus YAL013W, strain DEP1, hits give low values
[17] = locus YMR263W, strain SAP30, hits give low values
[18] = locus YPL241C, strain CIN2, hits give low values
[19] = locus YDL101C, strain DUN1, hits give low values
[20] = locus YHR030C, strain SLT2, hits give low values

Measured: normalized growth

C=CCN1CC[C@]23c4c5ccc(O)c4O[C@@H]2/C(=N\N=C2\CC[C@@]4(O)C6Cc7ccc(O)c8c7[C@@]4(CCN6CC=C)[C@@H]2O8)CC[C@@]3(O)C1C5
inactive: [1] 1.01 | [2] 1 | [3] 1 | [4] 1.01 | [5] 1 | [6] 1 | [7] 1.01 | [8] 0.988 | [9] 1.02 | [10] 1.01 | [11] 1.02 | [12] 0.982

C=CCN1CCc2cccc3c2[C@H]1Cc1ccc(O)c(O)c1-3
active: [2] 0.481 | [4] 0.516 | [6] 0.199 | [14] 0.888 | [15] 0.152 | [11] 0.712
inactive: [1] 0.942 | [5] 0.976 | [13] 0.979 | [8] 0.966 | [9] 0.961 | [10] 0.985

CC[C@H]1CN2CCc3cc(OC)c(OC)cc3[C@@H]2C[C@@H]1C[C@H]1NCCc2cc(OC)c(OC)cc21
inactive: [16] 1.01 | [1] 0.999 | [2] 0.995 | [4] 0.999 | [5] 1 | locus YGR229C, strain SMI1, hits give low values 0.994 | [17] 1.01 | [7] 1.01 | [14] 0.999 | [8] 1.03 | [9] 1.02 | [10] 1.02 | [11] 1.02 | [12] 1.02 | [18] 1

O=C(Nc1cc(C(F)(F)F)cc(C(F)(F)F)c1)C(Sc1ccccn1)c1ccccc1 (stereo unspecified)
inactive: [16] 0.998 | locus YBR229C, strain ROT2, hits give low values 0.983 | [19] 0.987 | locus YDL134C, strain PPH21, hits give low values 0.979 | [3] 1 | locus YEL061C, strain CIN8, hits give low values 0.988 | [13] 0.989 | [20] 0.982 | locus YHR087W, strain rtc3, hits give low values 0.973 | locus YJR043C, strain POL32, hits give low values 0.995 | [6] 1.01 | locus YLR039C, strain RIC1, hits give low values 0.944 | locus YLR058C, strain SHM2 (second series), hits give low values 0.978 | locus YLR085C, strain ARP6, hits give low values 1.02 | locus YLR262C, strain YPT6, hits give low values 0.962 | locus YML094W, strain GIM5, hits give low values 0.953 | locus YMR219W, strain ESC1, hits give low values 0.99 | [17] 1.03 | locus YNL153C, strain GIM3, hits give low values 1.01 | locus YNL298W, strain CLA4 (second series), hits give low values 1.01 | [15] 0.991 | locus YNR030W, strain Alg12, hits give low values 0.997 | locus YOL006C, strain TOP1, hits give low values 0.997 | [12] 1.03 | [18] 0.98 | locus YPR135W, strain CTF4, hits give low values 0.959

O=C(Nc1ccccn1)c1cc(-c2ccccc2)c(C(F)(F)F)s1
active: [20] 0.816 | locus YLR113W, strain HOG1, hits give low values 0.77 | locus YPL256C, strain CLN2, hits give low values 0.806
inactive: locus YAR019C, strain CDC15, hits give low values 0.954 | locus YBL105C, strain PKC1, hits give low values 0.94 | locus YBR135W, strain CKS1, hits give low values 0.947 | locus YBR136W, strain MEC1, hits give low values 0.953 | locus YBR160W, strain CDC28, hits give low values 0.939 | locus YDL017W, strain CDC7, hits give low values 0.945 | locus YDL028C, strain MPS1, hits give low values 0.95 | [19] 0.944 | locus YDL108W, strain KIN28, hits give low values 0.962 | locus YDL132W, strain cdc53, hits give low values 0.942 | locus YDL214C, strain PRR2, hits give low values 0.897 | locus YDR052C, strain DBF4, hits give low values 0.955 | locus YDR054C, strain cdc34, hits give low values 0.947 | locus YDR226W, strain ADK1, hits give low values 0.965 | locus YDR477W, strain SNF1, hits give low values 0.969 | locus YER123W, strain YCK3, hits give low values 0.967 | locus YER133W, strain GLC7, hits give low values 0.961 | locus YFL009W, strain cdc4, hits give low values 0.955 | locus YFL029C, strain CAK1, hits give low values 0.939 | locus YFR003C, strain YPI1, hits give low values 0.95 | locus YFR019W, strain FAB1, hits give low values 0.953 | locus YFR028C, strain CDC14, hits give low values 0.959 | locus YGR040W, strain KSS1, hits give low values 0.96 | locus YGR052W, strain FMP48, hits give low values 0.971 | locus YGR092W, strain DBF2, hits give low values 0.902 | locus YHR079C, strain IRE1, hits give low values 0.877 | locus YHR082C, strain KSP1, hits give low values 0.918 | locus YHR205W, strain SCH9, hits give low values 0.836 | locus YIL147C, strain SLN1, hits give low values 0.949 | locus YJL095W, strain BCK1, hits give low values 0.916 | locus YJL128C, strain PBS2, hits give low values 0.909 | locus YJL157C, strain FAR1, hits give low values 0.948 | locus YJR016C, strain ILV3, hits give low values 0.951 | locus YJR066W, strain TOR1 (second series), hits give low values 1 | locus YJR066W, strain TOR1, hits give low values 0.897 | locus YKL048C, strain ELM1, hits give low values 0.948 | locus YKL067W, strain YNK1, hits give low values 0.928 | locus YKL101W, strain HSL1, hits give low values 0.929 | locus YKL193C, strain SDS22, hits give low values 0.929 | locus YKL203C, strain TOR2, hits give low values 1.01 | locus YLR133W, strain CKI1, hits give low values 0.941 | locus YLR403W, strain SFP1, hits give low values 0.97 | locus YML070W, strain DAK1, hits give low values 0.924 | locus YMR001C, strain CDC5, hits give low values 0.921 | locus YMR205C, strain PFK2 (second series), hits give low values 0.934 | locus YMR277W, strain FCP1, hits give low values 0.928 | locus YNL006W, strain LST8, hits give low values 0.94 | locus YNL020C, strain ARK1, hits give low values 0.931 | locus YNL161W, strain CBK1, hits give low values 0.934 | locus YNL183C, strain NPR1, hits give low values 0.887 | locus YNL207W, strain RIO2, hits give low values 0.935 | locus YNL222W, strain SSU72, hits give low values 0.941 | locus YNL307C, strain MCK1 (second series), hits give low values 0.897 | locus YOL078W, strain AVO1, hits give low values 0.934 | locus YOL136C, strain PFK27, hits give low values 0.893 | locus YOR061W, strain CKA2, hits give low values 0.95 | locus YOR119C, strain RIO1, hits give low values 0.945 | locus YOR231W, strain MKK1, hits give low values 0.876 | locus YOR329C, strain SCD5, hits give low values 0.935 | locus YPL031C, strain PHO85, hits give low values 0.954 | locus YPL153C, strain RAD53, hits give low values 0.963 | locus YPL204W, strain HRR25, hits give low values 0.945 | locus YPL209C, strain IPL1, hits give low values 0.938 | locus YPR025C, strain CCL1, hits give low values 0.942 | locus YPR106W, strain ISR1, hits give low values 0.936 | locus YPR111W, strain DBF20, hits give low values 0.975 | strain NNK1, hits give low values 0.919 | strain TSCII, hits give low values 0.938
